High-throughput results from PubChem.
Shown are actives, neighbours in structure and some others; about 2.8% of the full set was active somewhere.
WRN inhibitor = inhibitors of human WRN helicase | Potency, µM (highest dose often 114 µM), without a hit: at the top dose activity change, negative = inhibition, hits mostly inhibitors | 360,000 tested, 0.46% active | Q14191 | WRN helicase unwinding, fluorescent forked duplex, kinetic; further: potency means the concentration at half of the fitted maximal effect; on the % scale 0 is the no-effect control and ±100 the full control effect; nearly all actives have a fitted effect of over 55% in size
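WRN at 20 nM final preincubated with compound 15 min at room temperature; reaction started with 100 nM fluorophore/quencher forked duplex oligonucleotide and 2 mM ATP final. Unwinding followed kinetically by red fluorescence (ex 525, em 598 nm).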
POLH inh = blocks human DNA polymerase eta activity | Q9Y253 | recombinant Pol eta, fluorescent DNA replication assay | Potency, µM (titrated, usually from 114 µM), for inactives: top-dose activity change, negative = inhibition, hits mostly inhibitors | 390,000 tested, 1.2% active | AID 588591; further: potency means the concentration at half of the fitted maximal effect; on the % scale 0 is the no-effect control and ±100 the full control effect
Target sequence (Q9Y253 whole entry, looked up): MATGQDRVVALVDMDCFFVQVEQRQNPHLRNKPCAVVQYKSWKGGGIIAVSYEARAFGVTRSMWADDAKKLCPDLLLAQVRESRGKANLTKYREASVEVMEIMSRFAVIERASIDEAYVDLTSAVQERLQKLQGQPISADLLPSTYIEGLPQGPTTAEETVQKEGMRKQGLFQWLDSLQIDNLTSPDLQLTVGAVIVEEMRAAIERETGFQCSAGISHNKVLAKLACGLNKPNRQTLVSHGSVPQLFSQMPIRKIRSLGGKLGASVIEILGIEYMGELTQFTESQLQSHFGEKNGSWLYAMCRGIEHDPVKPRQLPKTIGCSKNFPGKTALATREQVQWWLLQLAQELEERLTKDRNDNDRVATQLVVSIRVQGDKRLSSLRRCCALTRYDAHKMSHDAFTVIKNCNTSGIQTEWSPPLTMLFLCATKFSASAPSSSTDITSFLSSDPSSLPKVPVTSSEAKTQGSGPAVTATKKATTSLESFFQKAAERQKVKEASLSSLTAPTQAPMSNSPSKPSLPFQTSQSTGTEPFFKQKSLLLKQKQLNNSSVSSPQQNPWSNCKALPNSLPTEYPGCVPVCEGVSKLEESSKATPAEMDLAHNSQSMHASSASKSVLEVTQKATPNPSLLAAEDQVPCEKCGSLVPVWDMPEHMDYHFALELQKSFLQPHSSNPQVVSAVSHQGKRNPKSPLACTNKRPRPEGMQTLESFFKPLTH
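Pol eta (10 nM) was preincubated with compounds for 15 min at room temperature, after which fluorescent replication substrate (50 nM final) was added to start the reaction. Fluorescence was read kinetically at 0 and 10 min.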
POLB inh = blocks human DNA polymerase beta activity; P06746; Pol beta primer extension/strand displacement, fluorescence kinetic; Potency, µM (doses to about 114 µM), inactives show top-dose activity change, negative = inhibition, usual class: inhibitors; 340,000 tested, 1.3% active; further: potency means the concentration at half of the fitted maximal effect; on the % scale 0 is the no-effect control and ±100 the full control effect
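10 nM enzyme + cpd, 15 min RT; start with substrate 50 nM final; read 0 min and after 10 min RT. Corrected, normalized data; 4-parameter Hill curve fit.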
Pol iota inh = DNA polymerase iota (human) inhibition. Q9UNA4. Pol iota fluorescent replication assay, 10 min. Potency, µM (titrated, usually from 115 µM), for the others: at the highest dose activity, negative = inhibition, actives largely listed as inhibitors. 390,000 tested, 1% active; further: potency means the concentration at half of the fitted maximal effect
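Pol iota at 10 nM preincubated 15 min with compounds at room temperature; reaction started with fluorescent substrate, 50 nM final. Fluorescence read kinetically at 0 and 10 min; buffer-only wells as negative control.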
Pol kappa inh = inhibitors of human DNA polymerase kappa; purified Pol kappa, fluorescent DNA synthesis assay, 10 min; Q9UBT6; Potency, µM (doses to about 107 µM), for the others: at the top dose activity, negative = inhibition, hits mostly inhibitors; 400,000 tested, 0.53% active; further: potency means the concentration at half of the fitted maximal effect; on the % scale 0 is the no-effect control and ±100 the full control effect
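Pol kappa 10 nM + cpd, 15 min RT; start w/ substrate 50 nM final; fluorescence kinetic read, 0 and 10 min. Neg ctrl: buffer, no enzyme.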
PI5P4Ka inh = inhibitors of human PI5P4K alpha; max response, %; P48426; PI5P4Kalpha enzyme, ADP-Glo luminescence, 60 min; active compounds read low; 330,000 tested, 1.2% active; AID 652105; active means max response of -50% or lower; inconclusive means between -30% and -50%; inactive means -30% or higher; further: value at the top dose of about 77 µM; on the % scale 0 is the no-effect control and ±100 the full control effect
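PI5P4Kalpha ADP-Glo assay; 5 microM ATP final; 60 min RT reaction; HEPES pH 7.4/EGTA/CHAPS, 5% DMSO; controls lacking substrate or enzyme; luminescent end-point.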
ADP-Glo interf = counter-screen for PI5P4K inhibitors: ADP-Glo detection interference, no enzyme; ADP-Glo detection counter-screen, luciferase luminescence, no enzyme; 1,100 tested, under 10 active; shares compounds with PI5P4Ka inh; Potency, µM (titrated, usually from 76.9 µM), for inactives: at the highest dose activity change, negative = inhibition, most hits filed as inhibitors
* = called active by the depositor; u = inconclusive; x = no result given; [ ] = another dose, or the depositor's remark. Unless noted, the call rests on the fitted dose curve; in most records, active means well fitted curve in the direction sought with a large enough effect; inconclusive means small, poorly fitted or top-dose-only effect, or another doubt; inactive means no such curve, though single readings can be large; an effect the other way counts as inactive or inconclusive.

SMILES	WRN inhibitor	POLH inh	POLB inh	Pol iota inh	Pol kappa inh	PI5P4Ka inh	ADP-Glo interf
O=C(c1ccco1)N1CCN(c2ncnc3c2[nH]c2ccc(Br)cc23)CC1	-30%	u	-9%	u	-19%	-50*	10%
CC[C@H](NC(C)C)[C@H](O)c1ccc(O)c(O)c1	x	x	x	x	-7%[12 µM]	x	x
COc1ccc(CNC(=O)Cn2ncn3nc(-c4cccs4)cc3c2=O)cc1	x	u	2%	24%	-18%	x	x
N#Cc1c(-c2ccc(Cl)cc2Cl)nc2n(c1=O)CCS2	-14%	u	u	u	-16%	-54*	2%
CC(C)CN1C(=O)c2ccc(C(=O)Nc3ccc(O)cc3C(=O)O)cc2C1=O	-22%	-8%	16%	112%	-6%	1	x
CC(C)NC(=O)c1ccc2c3n(nc2c1)-c1ccccc1CO3	2%	-18%	2%	32%	-6%	-52*	u
Nn1c(SCC(=O)NC(=O)NCc2ccco2)nnc1-c1ccc(OC(F)F)cc1	-4%[11.6 µM]	8.9µM*	u	u	u	-67*	-6%
O=C(Cc1cccc2ccccc12)N/N=C/c1ccc(F)cc1	-4%	-9%	-2%	18%	2%[60.1 µM]	x	x
O=C(NCc1ccccc1)C(c1ccccc1)n1c(=O)c(-c2ccco2)nc2ccccc21 (stereo not drawn)	-17%	x	x	x	x	-64*	-4%
O=C(COc1ccc(Br)cc1)Nc1ccc(C(=O)Nc2ccccc2C(=O)O)cc1	u	u	2%	70%	-3%	-58*	4%
COc1cc(Cn2c3ccc(NC(=O)CCc4ccccc4)cc3c(=O)n2C)ccc1F	-4%	x	x	x	x	-64*	-2%
CCOC(=O)c1c(S(=O)(=O)N2CCC(C(=O)Nc3ccc(OCC)cc3)CC2)c(C)n(C)c1C	x	-5%	-6%	0%	-12%[60.1 µM]	x	x
CCn1nc(CC(=O)Nc2nnc(CC(=O)N3CCOCC3)s2)c2ccccc2c1=O	-14%[57.1 µM]	-21%	-2%	9%	-3%	2	0%
Cn1c(=O)c2[nH]c(CCCCCCCc3nc4ccccc4[nH]3)nc2n(C)c1=O	-11%	-6%	x	78%	-8%	-2	x
CC1=C(C)CC(C(=O)NC2CCCC2)C(C(=O)O)C1 (stereo not drawn)	12%	-9%	-11%	2%	13%	8	x
CCOc1cccc(NC(=O)CSc2sc3c(O)cc(=O)[nH]c3c2C#N)c1	-36%	-3%	-20%	1%	4%	-60*	1%
CCc1cc(C(c2ccc(OC)c(OC)c2)N2CCOCC2)c(NC(=O)c2ccccc2)s1 (stereo not drawn)	-19%	-19%	1%[57.1 µM]	5%	-14%	-57*	-4%
COc1cccc(/C=C2\Oc3cc(OCC(=O)N4CCCC4)ccc3C2=O)c1OC	-26%	-19%	-25%	1%	-22%	-12	x
COC(=O)c1c(NC(=O)CN2CCC3(O)CCCCC3C2c2ccc(OC)cc2OC)sc(C)c1C (stereo not drawn)	-30%	u	-5%	8%	-18%	-51*	7%
